# Experimental data published in PubChem BioAssay AID485313 (National Center for Advancing Translational Sciences (NCATS), 2010).
# Screen size: about 320,000 compounds; about 7,600 (2.4%) were called active. Inconclusive results (about 3%) are left out. The full list was thinned out, with actives kept by preference. A number with no mark means an inactive call. Calls come from the whole dose curve; as a rule, active = well fitted activation curve with a large enough effect; inconclusive = small, poorly fitted or top-dose-only effect; inactive = no such curve, though single readings can be large or run the other way.
# Experiment: qHTS Assay for NPC1 Promoter Activators; note: nearly all actives have a fitted effect of over 60% in size;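 for activation: reporter is driven by a mutant NPC1 promoter; % of control where 0% means no effect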
# Conditions: Huh7 NPC1 promoter luciferase reporter, 24 h; series mostly up to 9.22 µM; activation: at the top concentration
# How it was run: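 Stable NPC1-promoter luciferase Huh7 line; cpd (DMSO) 24 h, 37 °C, 5% CO2; Amplite luciferase reagent 10 min RT; luminescence readout. qHTS format.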
# Potency is the fitted concentration of half-maximal effect.
Structure (SMILES),activation [%],Potency
Cn1ccsc1=NC(=O)c1cc(S(=O)(=O)N2CCOCC2)ccc1Cl,-1.29,–
COc1ccc(N2C(=O)c3ccccc3NC2c2ccc(OC)c(CN3CCOCC3)c2)cc1 (centres undefined),–,2.82 µM (active)
O=C(/C=C/c1ccccc1[N+](=O)[O-])OCC(=O)N1CCCC1,10.4,–
CCC(=O)Nc1ccc2nn(-c3ccc(F)cc3)nc2c1,–,0.355 µM (active)
Fc1ccc2nc(N3CCCCC3)sc2c1,–,3.55 µM (active)
COc1ccc(CN2C(=O)C(C)S/C2=N/N=C/c2ccco2)cc1 (centres undefined),–,3.16 µM (active)
CCSc1nnc(NC(=O)c2ccc(C)cc2)s1,–,1.12 µM (active)
COc1ccc(CNC(=O)COC(=O)c2ccc(C)c(S(=O)(=O)N3CCOCC3)c2)cc1OC,-1.27,–
Cc1ccccc1NC(=O)Cc1nc(COC(=O)c2ccc(C(F)(F)F)cc2)cs1,-2.66,–
C=CCNc1cnn(-c2ccc(C)cc2)c(=O)c1Cl,–,2.82 µM (active)
COc1ccccc1N1CCN(/N=C\C(Br)=C\c2ccccc2)CC1,26.2,–
CCCCCCCCCCOC(=O)C[N+](C)(C)CC1CCCCC1O (centres undefined),2.03,–
COc1ccc(CCNC(=O)CCc2ccccc2O)cc1OC,1.23,–
Cc1ccc(-n2nc(C)c(C(=O)O)c2-n2cccc2)cc1,-2.14,–
COc1cccc(NC(=O)CN(C)C(=O)c2cc(C3CC3)nn2-c2ccccc2)c1,0.0319,–
Cc1nn2c(=O)cc(COC(=O)c3ccc(NC(=O)C(C)(C)C)cc3)nc2s1,-1.52,–
Cc1cc(C(=O)OCC(=O)Nc2ccccc2Cl)c(C)o1,-3.16,–
CCN1CCN(C(=O)N[C@@H](C(=O)N[C@@H]2C(=O)N3C(C(=O)O)=C(CSc4nnnn4C)CS[C@H]23)c2ccc(O)cc2)C(=O)C1=O,-2.2,–
CC(=O)c1ccc(N2CCN(C(=O)CCc3ccccc3)CC2)cc1,-1.38,–
Cc1ccc(S(=O)(=O)CCC(=O)OCC(=O)NCCc2ccc(S(N)(=O)=O)cc2)cc1,0.187,–

Structure (SMILES),activation [%],Potency
COc1ccc(C2=NN(C(=O)CSc3nnnn3C)C(c3ccco3)C2)cc1 (centres undefined),1.31,–
CCOc1ccc(OCC(=O)OC(C)C(=O)NC2CCCCC2C)cc1 (centres undefined),-1.02,–
CN(C)/C=C(\C#N)C(=O)c1cccnc1Oc1ccc(F)cc1F,-8.2,–
CCC(=O)c1ccc(OCC(=O)OCC(=O)N2CCc3ccccc3C2)cc1,0.793,–
COc1ccc(CCNC(=O)CSc2nnc(CNC(=O)c3cccs3)o2)cc1OC,3.82,–
COc1cc(/C=N/O)ccc1OCc1ccc([N+](=O)[O-])cc1,–,2.51 µM (active)
CSCCNC(=O)c1ccc2nc(Cc3ccccc3F)oc2c1,–,2.51 µM (active)
O=S(=O)(NCCCN1CCOCC1)c1ccc(F)c(Cl)c1,-5.25,–
CCN(CC)S(=O)(=O)c1ccc(N2CCOCC2)c(NC(=O)C(C)Oc2ccc(F)cc2)c1 (centres undefined),-6.62,–
Cc1ccc(OCCC(=O)Nc2ccc(S(=O)(=O)Nc3nccs3)cc2)cc1,-1.05,–
O=C(Cn1c(-c2ccc(Cl)cc2)noc1=O)N1CCN(c2ccccc2F)CC1,-2.91,–
Cc1ccc(CNC(=O)CC(NC(=O)c2ccccc2)c2ccccc2)cc1 (centres undefined),-1.36,–
Cc1ccc(S(=O)(=O)N2CCOCC2)cc1NC(=O)COC(=O)c1cnccn1,-3.31,–
Cc1nc2ccccc2cc1C(=O)N/N=C/c1ccc([N+](=O)[O-])cc1,-3.83,–
CCCCNC(=O)OC(C)CNC(=O)OC (centres undefined),-1.68,–
Cc1ccc(S(=O)(=O)N2CCCCC2)cc1C(=O)N1CCN(CCO)CC1,-1.62,–
Cc1ccc(NC(=O)c2cc3ccccc3o2)cc1,–,3.16 µM (active)
NC(=O)C1CCN(C(=O)c2ccc(F)c(S(=O)(=O)N3CCOCC3)c2)CC1,-5.94,–
CCN(CC(=O)NCCc1ccccc1)S(=O)(=O)c1ccc(C)cc1,-1.6,–
N#Cc1ccccc1S(=O)(=O)N1CCN(C(=O)c2cc(-c3ccccc3)nn2-c2ccccc2)CC1,-2.35,–

Structure (SMILES),activation [%],Potency
CC1(C)CC(=O)C=C(c2ccc(Cl)c(C(F)(F)F)c2)C1,-2.16,–
O=C(Nc1cccc(NC(=O)c2ccccc2[N+](=O)[O-])c1)c1ccccc1Cl,-5.61,–
Cc1ccc(C(=O)CSc2nc3ccccc3c(=O)n2N)o1,–,3.98 µM (active)
CCOC(=O)C1=C(COC(=O)[C@H](C)NS(=O)(=O)c2ccccc2F)NC(=O)NC1C (some centres undefined),-0.719,–
O=C(CNc1ccccc1N1CCCC1=O)Nc1cc(Cl)ccc1-n1cncn1,-0.612,–
O=C(COc1ccccc1O)NC1CCCC1,-2.53,–
CCN(CC)CCN1C(=O)C(=O)/C(=C(/O)c2ccc(OC)c(OC)c2)C1c1ccccn1 (centres undefined),-1.38,–
COc1ccc(-c2nnc(SCC(=O)c3cccs3)o2)c(OC)c1,–,2.24 µM (active)
COc1ccccc1C(=O)Nc1ccc(C)c(S(=O)(=O)N2CCCCC2)c1,-2.07,–
O=C(Nc1ccccc1F)c1ccc(S(=O)(=O)N2CCCCCC2)cc1,13,–
Cc1ccc(C)c(NC(=O)COC(=O)CSc2ccccc2)c1,0.0646,–
Cc1ccc(C(=O)Nc2nnc(-c3cccs3)s2)cc1C,–,4.47 µM (active)
CCN(CC(=O)Nc1ccc(C)c(S(=O)(=O)N(C)C)c1)Cc1ccccc1,7.28,–
Cc1nc2cc(NC(=O)NC3CC3)ccc2n1C,7.08,–
CCCCN(C(=O)c1nn(C)c(=O)c2ccccc12)c1c(N)n(CCC)c(=O)[nH]c1=O,1.11,–
O=C(c1ccc(Br)o1)N(c1ccccn1)C1CCCCC1,0.227,–
O=C(NNC(=O)c1ccco1)Nc1ccccc1,-5.2,–
COc1nc(N(C)C)nc(N2CC(=O)N(CCNS(=O)(=O)c3ccc(C)cc3)C2=N)n1,2.87,–
CC(=O)Nc1ccc(C(=O)Nc2nc(-c3cc(C)n(Cc4ccccc4)c3C)cs2)cc1,-1.99,–
